# Data taken from PubChem BioAssay (Tox21).
# Calls of active or inactive are those of the source. Entries that show only a call come without a potency. Calls follow the shape of the full dose curve.
# Assay: G protein-coupled receptor (GPCR) small molecule agonists, calcium flux assay: HEK293 wild type cell line counter screen (AID 1920065)
# Conditions: HEK293 WT calcium flux, fluorescence, agonist mode; series mostly up to 57.6 µM
# Description: U.S. Tox21 Program National Center for Advancing Translational Sciences [NCATS] Division of Preclinical Innovation [DPI] U.S. Environmental Protection Agency [EPA] National Institutes of Environmental Health Sciences [NIEHS] National Toxicology Program [NTP] U.S. Food and Drug Administration [FDA] Assay overview: The increased intracellular calcium release that occurred upon G protein-coupled receptor (GPCR) activation led to the frequent use of calcium flux assays to detect GPCR activation. For the purpose of studying and screening compounds that may activate GPCR, receptor-overexpressing models were typically generated using Hek293 wild-type (WT) cells. In order to eliminate the compounds that may have induced calcium release for non-specific activation, a counter-assay utilizing calcium flux on Hek293 WT cells was performed. The data were formulated in order to serve as a control for any calcium flux detection utilizing Hek293 cells with either GPCR overexpression or gene modification. The procurement of Hek293 WT cells from ATCC. Fluorescence intensity can be utilized to determine the activation of the compound in a calcium flux assay. As a counter control, this cell line was utilized to screen the Tox21 10K compound library.
# Assay Protocol Summary: Hek293 cells were dispensed at 1500cells/4uL/well in 1536-well black wall/clear bottom plates using a multidrop dispenser. After the assay plates were incubated at a 37 C/5% CO2 incubator for 18 hours, 4 uL of Calcium Dye Solution was added to each well. The plates were incubated at 37 C for 1 hour. For agonist mode, 23 nL of compounds dissolved in DMSO, positive control (ATP) or DMSO only was transferred to the assay plate by a pin tool station. The fluorescence intensity in the plates was measured using FDSS 7000EX kinetic plate reader with a filter set of Ex/Em=480/540 for 3 min at 1 sec intervals. Each test compound was measured at 15 concentrations and in triplicates.
row,Compound,Potency
1,O=C(c1ccc(O)c(O)c1)c1ccc(O)cc1O,inactive
2,CC(C)CCOC(=O)/C=C/c1ccccc1,inactive
3,Clc1ccc(Nc2nnc(Cc3ccncc3)c3ccccc23)cc1,inactive
4,Cc1nc2ccccc2c(=O)o1,inactive
5,CC1(C)CC(O)CC(C)(C)N1[O],inactive
6,COc1cc(NC(C)CCCN)c2ncccc2c1 (stereo not given),inactive
7,CCNC(=O)/C=C/c1cccc(Br)c1,inactive
8,CCCCCCNC(=O)n1cc(F)c(=O)[nH]c1=O,inactive
9,CCCCCCCCn1sc(Cl)c(Cl)c1=O,inactive
10,CCCCCCCC/C=C\CCCCCCCC(=O)OCCO,inactive
11,Cc1cccc(O)c1N,inactive
12,CCN1CCN(C(=O)N[C@@H](C(=O)N[C@@H]2C(=O)N3C(C(=O)O)=C(CSc4nnnn4C)CS[C@H]23)c2ccc(O)cc2)C(=O)C1=O,inactive
13,C[C@]12CCC(=O)C=C1C=C[C@@H]1[C@@H]2CC[C@@]2(C)[C@H]1CC[C@@]21CCC(=O)O1,inactive
14,CCN1CCC[C@H]1CNC(=O)c1c(OC)ccc(Br)c1OC,inactive
15,CCN(CC)C(=O)c1cc(S(=O)(=O)Cc2ccccc2)c(N2CCC(c3ccccc3)CC2)cc1N(CC)CCN(C)C,inactive
16,COCCOc1cc2cc(C(=O)NC3CCN(C(C)C)CC3)n(CC(=O)Nc3ccc(Cl)cn3)c2cn1,inactive
17,CCCCCCCCCCCCCCCCN,inactive
18,O=C(CC(=O)C(F)(F)F)c1ccccc1,inactive
19,COc1cc(NCc2ccc3nc(N)nc(N)c3c2C)cc(OC)c1OC,inactive
20,CCNc1nc(NC(C)CC)nc(OC)n1 (stereo not given),inactive

row,Compound,Potency
1,CCCCC(CC)COS(=O)(=O)O (stereo not given),inactive
2,NCCc1ccn[nH]1,inactive
3,CC1CCCCN1CCCOC(=O)c1ccc(OC2CCCCC2)cc1 (stereo not given),inactive
4,CC(=O)c1ccc2c(c1)[C@H](NC(=O)c1ccc(F)cc1)[C@@H](O)C(C)(C)O2,inactive
5,CN1CCC(N(Cc2cccs2)c2ccccc2)CC1,inactive
6,C[C@@H](C1=C(CCN(C)C)Cc2ccccc21)c1ccccn1,inactive
7,CCN(CC)CCNC(=O)COc1ccc(OC)cc1,inactive
8,CCCCCCCCCCCCCCCS(=O)(=O)Oc1ccccc1,inactive
9,O=[N+]([O-])c1ccc(O/N=C/c2cc(Br)c(O)c(Br)c2)c([N+](=O)[O-])c1,inactive
10,CC(=O)[C@H]1[C@H](C#N)C[C@H]2[C@@H]3CC=C4C[C@@H](O)CC[C@]4(C)[C@H]3CC[C@@]21C,inactive
11,O=C1NC2CCCCN2C12CCN(CCCN1c3ccccc3CCc3ccc(Cl)cc31)CC2 (stereo not given),inactive
12,Clc1ccccc1CN1CCc2sccc2C1,inactive
13,O=C1Cc2ccccc2N1c1c(Cl)cccc1Cl,inactive
14,O=C(NS(=O)(=O)/C=C/c1cccs1)c1ccc(F)cc1Br,inactive
15,CCCCCC/C=C\CCCCCCCC(=O)O,inactive
16,OC/C=C/c1ccccc1,inactive
17,Cc1ccc(C(C)(C)C)c(O)c1,inactive
18,O=[N+]([O-])c1ccc(NCCO)c(OCCO)c1,inactive
19,COC(=O)CCS,inactive
20,CNC(C)=O,inactive
